ADAM10 inh = inhibitors of human ADAM10. O14672. inhibition, % at 7 µM. recombinant ADAM10, EDANS/DABCYL FRET peptide cleavage, 3 h. hit rate 0.62% among 370,000;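 active means inhibition above a per-campaign cutoff equal to the mean of compounds falling between control-based bounds plus 3 SD, cut at about 20% in these data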;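 further: 0% = DMSO wells while the 100% control is not disclosed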
GRIN3A LBD mod = modulates the human NR3A ligand-binding domain; Tm shift relative to glycine control, % at 25 µM; NR3A LBD differential scanning fluorimetry, Tm shift; 0% = protein alone, 100% = glycine-bound protein; hit rate 2.5% among 340,000;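 active means melting temperature shift of at least 10% of the positive control shift, at one fixed dose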
AHR activator = activates the human aryl hydrocarbon receptor; AHR-responsive luciferase reporter cells, luminescence; activation, % at 5 µM; hit rate 2.5% among 320,000; AID 2796; in the data active means activation above about 47%;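 further: 0% = vehicle wells and 100% = reference agonist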
ADAM17 inh = ADAM17 inhibition, QFRET primary screen. inhibition, % at 6.95 µM. P78536. recombinant ADAM17, EDANS/DABCYL FRET peptide cleavage. hit rate 0.83% among 370,000. AID 720648;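 active means inhibition above the mean of compounds lying between control limits plus 3 SD, set per campaign, cut at about 8.5% in these data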;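 further: 0% = DMSO-only wells as the low control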
Target sequence (P78536 215-824 limits assumed): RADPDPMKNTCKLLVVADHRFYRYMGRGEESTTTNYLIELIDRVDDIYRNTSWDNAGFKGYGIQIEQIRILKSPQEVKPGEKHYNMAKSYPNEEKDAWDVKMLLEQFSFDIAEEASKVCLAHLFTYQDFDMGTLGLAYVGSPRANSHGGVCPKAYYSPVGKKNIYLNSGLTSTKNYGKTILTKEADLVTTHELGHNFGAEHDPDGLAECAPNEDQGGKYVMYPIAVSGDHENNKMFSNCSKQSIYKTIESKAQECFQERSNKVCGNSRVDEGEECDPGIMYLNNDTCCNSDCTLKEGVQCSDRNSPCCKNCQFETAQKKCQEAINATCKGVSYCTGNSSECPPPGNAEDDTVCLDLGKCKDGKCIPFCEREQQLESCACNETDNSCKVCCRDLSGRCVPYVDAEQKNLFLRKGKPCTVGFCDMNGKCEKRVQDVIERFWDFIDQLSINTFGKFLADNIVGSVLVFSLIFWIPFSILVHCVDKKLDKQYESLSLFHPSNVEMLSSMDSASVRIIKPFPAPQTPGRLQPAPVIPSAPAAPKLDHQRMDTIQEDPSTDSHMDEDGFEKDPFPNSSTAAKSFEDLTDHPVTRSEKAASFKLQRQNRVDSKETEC
rCAG RNA binder = molecules binding r(CAG) RNA repeats | inhibition, % at 3 µM | hit rate 1.3% among 370,000 | r(CAG) RNA repeat, TO-PRO-1 dye displacement fluorescence | AID 651821;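 active means inhibition above the plate cutoff, the mean of all test compounds on that plate plus 3 SD, cut at about 35% in these data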;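 further: 0% = DMSO alone and 100% = 100 µM mitoxantrone as full dye displacement; higher means more dye released from RNA so lower well fluorescence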
proKLK7 act = proKLK7 (human) activation, primary screen | hit rate 0.9% among 370,000 | activation, % at 7 µM | AID 652039 | purified proKLK7, EDANS-DABCYL substrate fluorescence; 100% is mature enzyme control, 0% vehicle | P49862;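 active means activation above the mean of all tested compounds plus 3 SD, computed per campaign excluding outliers beyond control limits, cut at about 13% in these data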
rCAG bind conf = r(CAG) RNA repeat binding, confirmation; shares compounds with rCAG RNA binder; TO-PRO-1 dye displacement fluorescence; inhibition, % at 3 µM; hit rate 70% among 4,300; AID 652065;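 active means inhibition above a per-plate cutoff, the mean inhibition of sample wells plus 3 SD, cut at about 35% in these data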;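 further: loss of TO-PRO-1 fluorescence as compound displaces dye from 1x1 AA loop RNA; 0% = DMSO only wells and 100% = 100 µM mitoxantrone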
dCAG dye counter = counter-screen for rCAG RNA binders: DNA CAG dye complex inhibitors | shares compounds with rCAG RNA binder | inhibition, % at 3 µM | AID 652068 | hit rate 94% among 4,300 | d(CAG) DNA oligo TO-PRO-1 dye displacement, fluorescence;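 active means inhibition above its plate's cutoff, the mean test-well inhibition plus 3 SD, cut at about 4.8% in these data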;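 further: 0% = DNA dye mix with DMSO and 100% = 100 µM mitoxantrone; hits displace the dye from DNA and so lower well fluorescence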
dCAG dye DR = DNA CAG dye complex inhibition, dose response counter-screen; shares compounds with rCAG RNA binder; DNA CAG/GTC duplex TO-PRO-1 dye displacement fluorescence; IC50, µM; hit rate 20% among 250; AID 686960; in the data active means IC50 below about 10 µM
The depositor's hits bear a star; i = inactive; · = no result shown. An excerpt weighted towards active compounds, which were near 7% of everything screened.

SMILES	ADAM10 inh	GRIN3A LBD mod	AHR activator	ADAM17 inh	rCAG RNA binder	proKLK7 act	rCAG bind conf	dCAG dye counter	others
CC(C)(C)c1ccc(S(=O)(=O)NC(=O)C2(C)CCN2C(=O)C2(c3ccccc3)CC2)cc1 (stereo not given)	-4	·	·	2	47*	0	40*	10*
CC1CCc2sc(NC(=O)C3CC(Cl)=CCC3C(=O)O)c(C#N)c2C1 (stereo not given)	-2	-3	1	-4	49*	0	42*	13*
COC(=O)c1cccc(CSc2nc(-c3ccccc3)c(C#N)c(=O)[nH]2)c1	9	-5	1	7	75*	1	63*	23*
CC1(C(=O)NS(=O)(=O)Cc2ccccc2)CCN1C(=O)C1(c2ccc(Cl)cc2)CCC1 (stereo not given)	-7	·	·	-3	41*	-1	30	6.7*
CN(C)Cc1c(C(=O)N/N=C/c2cccs2)nnn1-c1nonc1N	-4	-4	3	2	4	1	·	·
CN1C(=O)CCC2(c3ccccc3)CC=C(O)C=C12 (stereo not given)	-11	-2	·	-1	2	0	·	·
N#Cc1c(-c2ccccc2)nc(SCc2ccc(Cl)cc2)[nH]c1=O	6	·	1	-3	83*	0	76*	39*
CCC(C)(C)C1CCc2c(sc(NC(=O)c3ccccc3C(=O)O)c2C#N)C1 (stereo not given)	6	-14	1	-2	91*	0	84*	56*
CCn1c(C(C#N)/C(=N\S(=O)(=O)c2cccs2)c2ccccc2)nc2ccccc21 (stereo not given)	-5	-1	41	-5	37*	0	32	7.8*
CN1C(=O)/C(=C/c2ccc(-c3ccccc3[N+](=O)[O-])o2)SC1=Nc1ccc(Cl)c(C(=O)O)c1	-1	-5	23	-2	43*	0	85*	51*
O=C(NS(=O)(=O)c1ccc2ccc(S(=O)(=O)NCCSc3ccccc3)cc2c1)c1cccc2ccccc12	7	·	·	1	88*	0	88*	65*
CC1(C(=O)NS(=O)(=O)c2ccc(Cl)cc2)CCN1C(=O)C1(c2ccc(Cl)cc2)CCC1 (stereo not given)	-17	·	·	-3	55*	0	56*	18*
Cc1ccc(S(=O)(=O)NC(=O)C2(C)CCN2C(=O)C2(c3ccc(Cl)cc3)CCC2)cc1 (stereo not given)	-1	·	·	-2	42*	0	39*	10.0*
Cc1ccc(S(=O)(=O)NC(=O)C2(C)CCN2C(=O)C2(c3ccc(Cl)cc3)CC2)cc1 (stereo not given)	-14	·	·	-3	57*	0	29	5.7*
Clc1cccc(-c2nc(-c3ccc(-c4nn[nH]n4)cc3)no2)c1	9	-12	-5	3	36*	0	62*	19*	dCAG dye DR=i
CO[C@H]1/C=C/O[C@@]2(C)Oc3c(C)c(O)c4c(O)c(c(C=NN5CCN(C)CC5)c(O)c4c3C2=O)NC(=O)/C(C)=C\C=C\[C@H](C)[C@H](O)[C@@H](C)[C@@H](O)[C@@H](C)[C@H](OC(C)=O)[C@@H]1C	2	1	3	2	83*	0	74*	44*
CCc1cc(C(=O)N=Nc2c(O)[nH]c3ccc([N+](=O)[O-])cc23)c2ccccc2n1	16	6	6	3	42*	0	35*	22*
COC(=O)[C@H]1[C@H](CCc2ccccc2)NC(=O)N(Cc2ccccc2)[C@@H]1C	6	7	-2	-2	-8	0	·	·
CC(C)(C)C1CCc2c(sc(NC(=O)C3CC=CCC3C(=O)O)c2C#N)C1 (stereo not given)	8	-7	-2	7	80*	0	72*	36*
CO[C@H]1C=CO[C@@]2(C)Oc3c(C)c(O)c4c(O)c(c(C=NN5CCN(C)CC5)c(O)c4c3C2=O)NC(=O)C(C)=CC=C[C@H](C)[C@H](O)[C@@H](C)[C@@H](O)[C@@H](C)[C@H](OC(C)=O)[C@@H]1C	0	-3	-2	-3	78*	0	79*	49*
O=C(O)COc1ccccc1/C=C1\C(=O)Nc2ccc(Br)cc21	-2	2	8	1	43*	0	26	5.7*
Cc1nc2ccc(NC(=O)c3cc([N+](=O)[O-])cc([N+](=O)[O-])c3Cl)cc2s1	8	18*	3	3	94*	1	55*	22*
COc1ccc(CNS(=O)(=O)CCNC(=O)c2ccc(OC)cc2)cc1	0	1	0	-6	-4	0	·	·
CCOc1ccc(-c2n[nH]c(C)c2Oc2ccccc2OC)c(O)c1	20	-6	40	8	7	0	·	·
CC1(C(=O)NS(=O)(=O)c2ccc(Cl)cc2)CCN1C(=O)C1(c2ccccc2)CCCC1 (stereo not given)	0	·	·	0	50*	0	40*	12*
SMILES	ADAM10 inh	GRIN3A LBD mod	AHR activator	ADAM17 inh	rCAG RNA binder	proKLK7 act	rCAG bind conf	dCAG dye counter	others
COc1cccc(OC)c1C(=O)Nc1ccccc1C(=O)N1CCCCCC1	-16	0	-2	-4	-5	-1	·	·
CCCCn1nc(C(=O)N2CCN(S(=O)(=O)c3ccccc3)CC2)c2ccccc2c1=O	-6	0	4	-5	-5	0	·	·
Cc1ccccc1NC(=O)CSc1nnc(-c2ccccc2)n1-c1ccccc1	-2	-1	0	-2	0	0	·	·
COc1ccc(-c2c(C(F)(F)F)oc3c(CN4CCN(C)CC4)c(O)ccc3c2=O)cc1	-29	0	1	-11	-5	10	·	·
CC1(C(=O)NS(=O)(=O)c2ccc3c(c2)CCO3)CCN1C(=O)C1(c2ccc(Cl)cc2)CCC1 (stereo not given)	-5	·	·	-4	36*	0	32	4
C[C@H](CO)N1C[C@H](C)[C@@H](CN(C)S(C)(=O)=O)Oc2c(NC(=O)C3CC3)cccc2C1=O	0	-1	0	-3	1	0	·	·
Cc1ccc2nc(NC(=O)C3CCN(S(=O)(=O)c4cc([N+](=O)[O-])ccc4Cl)CC3)sc2c1	13	5	-8	6	20	0	·	·

High-throughput results from PubChem BioAssay.
